This is a sample that favours compounds with a hit; in the whole collection about 12% have one here.
Cycloheximide cs: affects cycloheximide protein synthesis inhibition readout, counter-screen; cell reporter, cycloheximide protein synthesis inhibition counterscreen; max response, %; 300,000 tested, 12% active; in the data active = max response mostly above about 13%, no sharp cut-off; inactive = mostly below about 14%; also: read at 38.3 µM for the half of the compounds with a filed dose; 0% is about no effect
Shiga inhibitor: inhibitors of Shiga toxin in Vero cells; Vero cells, Shiga toxin protein synthesis inhibition reporter; inhibition, % at 38.7 µM; 290,000 tested, 9.2% active; AID 2315; in the data active = inhibition mostly above about 28%, no sharp cut-off; inactive = mostly below about 43%; also: 0% is about no effect
Lassa entry inh: inhibitors of Lassa virus binding or cell entry | Lassa virus pseudotype entry inhibition, cell reporter | Potency, µM (highest dose often 37.9 µM), without a hit: at the highest dose activity change, negative = inhibition, hits mostly inhibitors | 300,000 tested, 1.2% active | AID 540256; calls by dose curve; tested in HEK293 cells; also: potency is read from the fitted curve at half-maximal effect; % is scaled to controls: 0 for no effect and ±100 for the full control effect; nearly all actives have a fitted effect of over 50% in size
MARV entry inh: blocks Marburg virus binding to or entry into cells | Marburg virus pseudotyped entry inhibition, cell reporter | Potency, µM (series often up to 37.8 µM), without a hit: at the highest dose activity change, negative = inhibition, hits mostly inhibitors | 300,000 tested, 1.8% active; calls by dose curve; tested in HEK293 cells; also: potency is read from the fitted curve at half-maximal effect; % is scaled to controls: 0 for no effect and ±100 for the full control effect
Starred values were filed as active, the others as inactive; ? = inconclusive; . = not tested or not shown; + = active, no number; [ ] = remark or other dose.

SMILES | Cycloheximide cs | Shiga inhibitor | Lassa entry inh | MARV entry inh
C/C(=N\NC(=O)C1(C)CC1(Br)Br)c1ccc(NC(=O)c2ccc(C)o2)cc1 (stereo unspecified) | 24* | 54* | ? | ?
CCNC(=S)N/N=C(\C)c1ccc2c(c1)OCCO2 | -3 | 49* | 4% | 2%
CN(C)CC/C=C1\c2ccccc2COc2ccccc21 | -5 | -18 | ? | 4µM*
COc1ccc(-c2cc(OC(=O)c3ccc(F)cc3)c3c(C)oc(C)c3c(=O)c2)cc1OC | . | . | 8%[46.1 µM] | ?
Cc1cc(/C=N/NC(=O)CC#N)c(C)n1-c1ccc([N+](=O)[O-])cc1 | -1 | -8 | -3% | -13%
CCN(CC)S(=O)(=O)c1cc(C(=O)Nc2cc(C)on2)ccc1Cl | 18 | -5 | 12%[46.1 µM] | -28%[46.1 µM]
Cc1cc(C)n2ncc(/C(N)=N/OC(=O)Nc3ccccc3)c2n1 | 9.6* | 16 | 0% | -14%
C/C(=N\NC(=O)c1ccccc1O)c1c(O)cc(C)oc1=O | 28* | 27 | 52%[14.3 µM] | ?
O=C1Nc2ccccc2C1=Nc1ccc(Cl)cc1 | -2 | -9 | ? | -27%[46.1 µM]
Fc1ccc(-c2ncn(C3CCNCC3)c2-c2ccnc(Oc3ccc(F)c(F)c3)n2)cc1 | . | . | 22µM* | .
Cc1ccc(C)c(NC(=O)c2cc(=O)c3ccccc3o2)c1 | 33* | 17 | 25% | ?
CC(C)(C)n1cnc2cc(NCc3cccs3)ccc21 | 30* | 120* | 6%[46.1 µM] | ?
CC(=O)Cn1ncc(N2CCCCC2)c(Cl)c1=O | 21* | 47 | . | .
CC(C)CC(c1nnnn1C(C)C)N1CCN(c2ccccc2)CC1 (stereo unspecified) | 2 | 4 | ? | -8%
CC(C)Cn1cc(Cl)c(=O)n(CC(C)C)c1=O | 4 | -7 | 10%[46.1 µM] | ?
CCOc1ccc2nc(NC(=O)CSc3cn[nH]n3)sc2c1 | 34* | 149* | ? | ?
O=C(COC(=O)c1ccccc1Cl)NCCC1=CCCCC1 | 31* | 83* | . | .
O=C(CCc1ccccc1)NNC(=O)C12CC3CC(CC(C3)C1)C2 | 21* | 45 | -16%[14.3 µM] | 22%
COc1cccc(-c2nnc(NC(=O)C(C)C)o2)c1 | 9 | 56 | . | .
COC(=O)C1=C(C)NC(C)=C(C(=O)NCCCN2CCC(c3ccccc3)(c3ccccc3)CC2)C1c1ccc([N+](=O)[O-])cc1 (stereo unspecified) | -8 | -13 | . | .
CN(C)c1ccc(/C=N/n2c(-c3ccccc3Br)n[nH]c2=S)cc1 | 17* | 54 | -25%[46.1 µM] | 2%[46.1 µM]
CCOC(=O)c1ccccc1NC1(c2ccc(OC)cc2)C(=O)c2ccccc2C1=O | . | . | 14%[46.1 µM] | .
COc1cc(CNC(=O)CSCc2nc3cccnc3n2C2CCCCC2)cc(OC)c1OC | . | . | -24%[46.1 µM] | .
COc1cc(NC2c3ccccc3C(=O)N2Cc2ccc3c(c2)OCO3)cc(OC)c1 (stereo unspecified) | 5 | 25 | -11% | 12%[46.1 µM]
Cc1ccc(/C=N/Nc2nc(C(C)(C)C)cs2)o1 | 46* | 93* | 0% | -19%
SMILES | Cycloheximide cs | Shiga inhibitor | Lassa entry inh | MARV entry inh
C/C(=N\Nc1ncc(Br)cn1)c1cccc([N+](=O)[O-])c1 | 26* | 90 | . | .
CCOc1ccccc1CNC(=O)c1ccc2nc(N3CCOCC3)sc2c1 | 1 | -7 | . | .
COc1ccc(O)c(C(=O)c2cnn(-c3ccccn3)c2)c1 | 33* | 63* | ? | -7%[46.1 µM]
Cn1cc(Cl)c(C(=O)NC2CCCC2)n1 | -1 | 16 | . | .
CN(C)/C=C1\SC(=S)N(N2C(=O)C3C4C=CC(C4)C3C2=O)C1=O (stereo unspecified) | 2 | -6 | ? | 0%[14.2 µM]
CC[C@H](C)[C@H](NC(=O)[C@H](CCC(=O)O)NC(=O)CNC(=O)[C@@H](NC(=O)[C@@H]1CCCN1C(=O)[C@@H](NC(=O)[C@@H]1CCCN1C(=O)[C@@H]1CCCN1C(=O)[C@H](CC(N)=O)NC(=O)[C@H](CC(N)=O)NC(=O)[C@@H](NC(=O)[C@H](CCSC)NC(=O)[C@H](Cc1c[nH]c2ccccc12)NC(=O)CNC(=O)[C@@H](NC(=O)[C@H](CCC(N)=O)NC(=O)[C@@H](N)CCC(=O)O)[C@@H](C)CC)[C@@H](C)O)[C@@H](C)CC)C(C)C)C(=O)O | -2 | -5 | . | .
COC(CN1CCc2c(C)nc3c(C#N)cnn3c21)OC | -1 | -3 | 2%[46.1 µM] | 3%[46.1 µM]
O=C(NCc1ccc2c(c1)OCO2)c1cc2ccccc2oc1=O | -1 | 13 | 2% | 15%
COc1ccc2oc(=O)c(C(=O)Nc3cccc(C)c3)cc2c1 | 43* | 49* | 0%[46.1 µM] | ?
COc1ccc(NC(=O)c2cc(-c3ccc(OC)c(OC)c3)nc3ccccc23)c(OC)c1 | -3 | -5 | ? | ?
CC(Sc1ncnc2c1cnn2-c1ccccc1)C(=O)NCC1CCCO1 (stereo unspecified) | 20* | 64 | . | .
Cc1ccc(-c2nc(N)s[n+]2-c2ccccc2)cc1 | 81* | 91* | ? | 15%
COc1ccc(CNC(=O)CN(C(=O)c2snc(C(N)=O)c2N)c2ccccc2F)cc1 | -3 | 1 | ? | -29%[46.1 µM]
CCOC(=O)N1CCN(Cc2nc3cc(NC(=O)c4cccs4)ccc3n2C)CC1 | 5 | -5 | 0% | ?
Clc1ccc(-n2cccc2)cn1 | -4 | 32 | . | .
COc1ccccc1OCCCC(=O)Nc1nccs1 | 52* | 89* | . | .
CC(C)(C)C(=O)N/C(N)=N/c1nc2ccccc2o1 | 50* | 71* | ? | ?
NC(=O)NC(=O)CN1c2cccc3cccc(c23)S1(=O)=O | -7 | -8 | 21%[46.1 µM] | ?
COC(=O)c1ccc(CSc2nc3ccc(S(=O)(=O)N4CCOCC4)cc3[nH]2)cc1 | 8 | 14 | -12% | ?
CC(=O)c1cccc(NC(=O)c2cccc(S(=O)(=O)N(C)C)c2)c1 | 13* | 8 | -26% | 28%
COc1cc(-n2c(C)nc3cccnc32)c(Cl)cc1C(=O)O | 20* | 44 | . | .
CC1=C(C(=O)OCc2ccccc2)C(c2cccc([N+](=O)[O-])c2)NC(=O)N1C (stereo unspecified) | -3 | -15 | . | .
CCN(CC)CC(O)CN1CCCCc2nc(C)c(C)cc21 (stereo unspecified) | . | . | . | -8%[14.2 µM]
Fc1ccc(COc2ccc(-c3nnco3)cc2)c(Cl)c1 | 30* | 84* | ? | -24%
c1ccc(Nc2nc(-c3ccncc3)cs2)cc1 | 60* | 47* | ? | ?
SMILES | Cycloheximide cs | Shiga inhibitor | Lassa entry inh | MARV entry inh
O=C(N/N=C/C(Br)=C\c1ccccc1)c1n[nH]c2c1CCC2 | 64* | 111* | ? | ?
Fc1ccc(C(CCCn2nnc(-c3cccnc3)n2)c2ccc(F)cc2)cc1 | 8 | 40 | -8% | ?
CC(NC(=O)c1cccs1)c1ccc(Cl)cc1 (stereo unspecified) | . | . | ? | -20%[46.1 µM]
COCCCN=C1NN=C(c2cc(C)n(Cc3ccccc3Cl)c2C)CS1 | 22* | 45* | ? | ?
Cc1ccnc2c(N3C(=O)C4C5c6ccccc6C(c6ccccc65)C4C3=O)cccc12 (stereo unspecified) | 1 | -15 | 21µM* | ?
Cc1ccc(-n2c(C)cc(C(=O)NS(=O)(=O)c3ccc(C)cc3)c2C)cc1 | -2 | 4 | 4%[46.1 µM] | -5%[46.1 µM]
O=C(NCC1COc2ccccc2O1)c1ccc(Cl)cc1 (stereo unspecified) | 16* | 39 | -16% | -7%
Cc1c2cnn(CC(=O)NCc3ccc(F)cc3)c(=O)c2c(C)n1Cc1ccccc1Cl | . | . | -11%[46.1 µM] | -6%[46.1 µM]
CCOc1ccc(NC(=O)c2ccncc2)cc1 | 17* | 5 | 30% | -13%
COC(=O)c1ccc(C)c(NC(=O)c2ccc(CN3CCc4ccccc4C3)cc2)c1 | 0 | -8 | . | .

Screening results deposited in PubChem BioAssay by National Center for Advancing Translational Sciences (NCATS).
